Measurements taken from PubChem BioAssay (Tox21).
Results filed as inconclusive are left out. Calls of active or inactive are those of the source. Unless noted, calls come from the whole dose curve; as a rule, active = well fitted curve in the direction sought with a large enough effect in the repeat runs; inconclusive = weak or mixed curves; inactive = no such curve, though single readings can be large; an effect the other way counts as inactive or inconclusive.

Assays:
[1] = molecular target: Aryl hydrocarbon receptor (Homo sapiens) (UniProt P35869); test: qHTS assay to identify small molecule that activate the aryl hydrocarbon receptor (AhR) signaling pathway (AID 743085); note: nearly all actives have a fitted effect of over 15% in size; note: potency is the fitted concentration of half-maximal effect;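 for activation: HG2L7.5c1 human HepG2 liver cells with stably integrated DRE-driven firefly reporter; series mostly up to about 70 µM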
In short: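 A multiplexed format paired cell viability (CellTiter-Fluor fluorescence) with AhR-dependent luciferase output (ONE-Glo luminescence) in the same wells of HepG2 DRE-luc cells after 24 h compound exposure at 37C.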

[2] = qHTS assay to identify small molecule that activate the aryl hydrocarbon receptor (AhR) signaling pathway - cell viability counter screen (AID 743086);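 note: HepG2 liver cells carrying the AhR DRE luciferase reporter; series mostly up to about 70 µM; nearly all actives have a fitted effect of over 45% in size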
In short: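 HepG2-AhR-luc (HG2L7.5c1) cells, 4000/well, treated 24 h at 37 C with compound; viability measured as CellTiter-Fluor fluorescence after 30 min in the same wells as the luciferase read.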

[3] = qHTS assay to identify small molecule antagonists of the peroxisome proliferator-activated receptor gamma (PPARg) signaling pathway - cell viability counter screen (AID 743194); note: nearly all actives have a fitted effect of over 55% in size
In short: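 Cytotoxicity counter screen in PPARg-bla HEK293H cells, same wells as reporter assay. Compounds plus 50 nM rosiglitazone (final) for 17 h at 37 C, then viability read by CellTiter-Glo luminescence.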

[4] = qHTS assay for small molecule activators of the heat shock response signaling pathway - cell viability counter screen (AID 743209); note: nearly all actives have a fitted effect of over 50% in size
In short: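 HSE-bla HeLa cells plated overnight, then exposed to Tox21 compounds (23 nL in DMSO) for 5 h at 37 C. After the bla reporter read, CellTiter-Glo was added in the same wells and luminescence read after 30 min at room temperature.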

[5] = molecular target: Peroxisome proliferator-activated receptor delta (Homo sapiens) (UniProt Q03181); test: qHTS assay to identify small molecule agonists of the peroxisome proliferator-activated receptor delta (PPARd) signaling pathway (AID 743212; calls by dose curve; note: potency is the fitted concentration of half-maximal effect)
In short: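 GeneBLAzer UAS-bla HEK293H cells carrying a PPARδ construct were exposed to compounds at 37 °C. Beta-lactamase activity was read by FRET fluorescence after 2 h at room temperature with LiveBLAzer B/G substrate.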

[6] = qHTS assay to identify small molecule antagonists of the peroxisome proliferator-activated receptor delta (PPARd) signaling pathway - cell viability counter screen (AID 743213); note: nearly all actives have a fitted effect of over 50% in size
In short: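 Viability counter-screen, qHTS format: PPARd-bla HEK293H, L165041 300 nM final, 17 h compound exposure at 37 C, CellTiter-Glo luminescence after 30 min RT.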

[7] = molecular target: Peroxisome proliferator-activated receptor delta (Homo sapiens) (UniProt Q03181); test: qHTS assay to identify small molecule antagonists of the peroxisome proliferator-activated receptor delta (PPARd) signaling pathway (AID 743215; active = well fitted inhibition curve with a large enough effect in the signal ratio in the repeat runs, not every such curve was filed as active; the % refers to the signal ratio;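 note: cells stimulated with agonist L165041 at 300 nM final during compound exposure; series mostly up to about 62 µM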)
In short: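 PPARd-bla HEK293H cells (UAS-bla reporter) preincubated 5 h, then given compound plus 300 nM final L165041 agonist for 17 h at 37 C. Beta-lactamase activity read by LiveBLAzer B/G FRET substrate fluorescence after 2 h at room temperature.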

[8] = qHTS assay to identify small molecule agonists of the farnesoid-X-receptor (FXR) signaling pathway - cell viability counter screen (AID 743218); note: nearly all actives have a fitted effect of over 45% in size; note: potency is the fitted concentration of half-maximal effect
In short: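 FXR-UAS-bla HEK 293T cells exposed to compounds for 16 h at 37C. Cytotoxicity read in the same wells by CellTiter-Glo luminescence after 30 min at room temperature, following the beta-lactamase FRET read.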

[9] = qHTS assay to identify small molecule antagonists of the farnesoid-X-receptor (FXR) signaling pathway - cell viability counter screen (AID 743221; active = well fitted cell-killing curve with a large enough effect in the repeat runs, not every such curve was filed as active; note: nearly all actives have a fitted effect of over 50% in size)
In short: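 Cytotoxicity is taken from ATP luminescence (CellTiter-Glo, 30 min, room temperature) in FXR-bla HEK 293T cells previously incubated 16 h at 37 C with compound and chenodeoxycholic acid at 50 uM final.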

[10] = molecular target: Vitamin D3 receptor (Homo sapiens) (UniProt P11473); test: qHTS assay to identify small molecule agonists of the vitamin D receptor (VDR) signaling pathway (AID 743222; calls by dose curve)
In short: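 VDR-bla cells plated 4 h at 37 C, then exposed to compounds for 16 h at 37 C. Beta-lactamase reporter activity measured by fluorescence after 2 h room-temperature loading with LiveBLAzer B/G FRET substrate.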

[11] = molecular target: Vitamin D3 receptor (Homo sapiens) (UniProt P11473); test: qHTS assay to identify small molecule antagonists of the vitamin D receptor (VDR) signaling pathway (AID 743223; active = well fitted inhibition curve with a large enough effect in the signal ratio in the repeat runs, not every such curve was filed as active; the % refers to the signal ratio)
In short: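 Quantitative HTS in VDR-bla reporter cells stimulated with 1alpha,25-dihydroxyvitamin D3, 3 nM final. Compound exposure 16 h, 37C, 5% CO2. Read-out: beta-lactamase FRET substrate fluorescence, 2 h RT.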

[12] = qHTS assay to identify small molecule agonists of the vitamin D receptor (VDR) signaling pathway - cell viability counter screen (AID 743224); note: nearly all actives have a fitted effect of over 50% in size; note: potency is the fitted concentration of half-maximal effect; for activity change, negative = cytotoxicity: series mostly up to about 63 µM
In short: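 VDR-bla cells, 4 h after plating, exposed to compounds for 16 h at 37C; viability then read in the same wells as CellTiter-Glo luminescence after 30 min at room temperature, following the bla FRET read.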

[13] = qHTS assay for small molecule agonists of the antioxidant response element (ARE) signaling pathway - cell viability counter screen (AID 743203; calls by dose curve; note: nearly all actives have a fitted effect of over 55% in size)
In short: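 ARE-bla HepG2 cells were plated, rested 5 h at 37C/5% CO2, then exposed to compounds in DMSO for 16 h. Viability was read as CellTiter-Glo luminescence after 30 min at room temperature, in the same wells as the ARE screen.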

[14] = molecular target: Bile acid receptor (Homo sapiens) (UniProt Q96RI1); test: qHTS assay to identify small molecule antagonists of the farnesoid-X-receptor (FXR) signaling pathway (AID 743217; active = well fitted inhibition curve with a large enough effect in the signal ratio in the repeat runs, not every such curve was filed as active; the % refers to the signal ratio; note: potency is the fitted concentration of half-maximal effect)
In short: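 FXR-UAS-bla HEK 293T cells (beta-lactamase reporter) given compound plus chenodeoxycholic acid (50 uM final), 16 h at 37C. LiveBLAzer B/G FRET substrate added for 2 h at room temperature; fluorescence read.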

[15] = qHTS assay for small molecule agonists of the antioxidant response element (ARE) signaling pathway (AID 743202; active = well fitted activation curve with a large enough effect in the signal ratio in the repeat runs, not every such curve was filed as active; the % refers to the signal ratio; note: potency is the fitted concentration of half-maximal effect)
In short: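 ARE-bla HepG2 cells (beta-lactamase reporter under the antioxidant response element), plated 5 hours, then exposed to compounds 16 hours at 37 C. LiveBLAzer B/G FRET substrate added for 2 hours at room temperature; fluorescence intensity read.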

[16] = qHTS assay to identify small molecule agonists of the peroxisome proliferator-activated receptor delta (PPARd) signaling pathway - cell viability counter screen (AID 743211); note: nearly all actives have a fitted effect of over 55% in size
In short: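 Tox21 library compounds, delivered in DMSO, were incubated 17 h with PPARd-bla HEK293H cells; cytotoxicity was taken from CellTiter-Glo luminescence read 30 min after reagent addition.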

[17] = molecular target: Bile acid receptor (Homo sapiens) (UniProt Q96RI1); test: qHTS assay to identify small molecule agonists of the farnesoid-X-receptor (FXR) signaling pathway (AID 743220; active = well fitted activation curve with a large enough effect in the signal ratio in the repeat runs, not every such curve was filed as active; the % refers to the signal ratio)
In short: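 Beta-lactamase reporter under UAS control in GeneBLAzer FXR HEK 293T cells (5000/well) measured with LiveBLAzer FRET substrate after 2 h at room temperature. Compound exposure lasted 16 h at 37C.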

[18] = qHTS assay for small molecule activators of the heat shock response signaling pathway (AID 743210; active = well fitted activation curve with a large enough effect in the signal ratio in the repeat runs, with a control signal flat, not every such curve was filed as active; the % refers to the signal ratio; note: potency is the fitted concentration of half-maximal effect; for activation: series mostly up to about 63 µM)
In short: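 HSE-bla HeLa cells (beta-lactamase reporter under heat shock response elements), plated overnight, then exposed to compounds 5 h at 37 C; LiveBLAzer B/G FRET substrate added, 2.5 h at room temperature, fluorescence intensity read.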

[19] = molecular target: Peroxisome proliferator-activated receptor gamma (Homo sapiens) (UniProt P37231); test: qHTS assay to identify small molecule agonists of the peroxisome proliferator-activated receptor gamma (PPARg) signaling pathway (AID 743094; active = well fitted activation curve with a large enough effect in the signal ratio in the repeat runs, not every such curve was filed as active; the % refers to the signal ratio; note: potency is the fitted concentration of half-maximal effect)
In short: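 GeneBLAzer PPARg UAS-bla HEK293H cells were plated, rested 5 h, then exposed to compounds for 17 h at 37C. Beta-lactamase activity was read by LiveBLAzer B/G FRET substrate fluorescence after 1 h at room temperature.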

[20] = molecular target: Peroxisome proliferator-activated receptor gamma (Homo sapiens) (UniProt P37231); test: qHTS assay to identify small molecule antagonists of the peroxisome proliferator-activated receptor gamma (PPARg) signaling pathway (AID 743191; calls by dose curve; note: series mostly up to about 63 µM; nearly all actives have a fitted effect of over 30% in size)
In short: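 GeneBLAzer PPARg UAS-bla HEK293H cells, 5 h post-plating, exposed to compounds 17 h at 37C. LiveBLAzer B/G FRET substrate added for 1 h at room temperature; beta-lactamase reporter read by fluorescence intensity.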
% is set by controls: 0 for no effect and ±100 for the full control effect.

Sequence of Bile acid receptor (Homo sapiens) (Q96RI1 whole entry, looked up): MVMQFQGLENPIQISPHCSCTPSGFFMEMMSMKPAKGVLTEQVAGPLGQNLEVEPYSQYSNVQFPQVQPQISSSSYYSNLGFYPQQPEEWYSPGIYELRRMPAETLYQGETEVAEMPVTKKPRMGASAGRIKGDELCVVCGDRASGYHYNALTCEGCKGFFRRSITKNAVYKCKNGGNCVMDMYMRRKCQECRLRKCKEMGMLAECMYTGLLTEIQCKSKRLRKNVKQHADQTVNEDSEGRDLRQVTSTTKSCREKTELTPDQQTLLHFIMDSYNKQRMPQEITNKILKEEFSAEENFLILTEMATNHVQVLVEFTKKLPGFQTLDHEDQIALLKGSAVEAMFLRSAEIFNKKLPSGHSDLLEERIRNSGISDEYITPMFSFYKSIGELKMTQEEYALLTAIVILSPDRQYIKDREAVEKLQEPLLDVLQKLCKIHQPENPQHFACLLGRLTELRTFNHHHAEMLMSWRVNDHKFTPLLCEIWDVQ
Sequence of Aryl hydrocarbon receptor (Homo sapiens) (P35869 whole entry, looked up): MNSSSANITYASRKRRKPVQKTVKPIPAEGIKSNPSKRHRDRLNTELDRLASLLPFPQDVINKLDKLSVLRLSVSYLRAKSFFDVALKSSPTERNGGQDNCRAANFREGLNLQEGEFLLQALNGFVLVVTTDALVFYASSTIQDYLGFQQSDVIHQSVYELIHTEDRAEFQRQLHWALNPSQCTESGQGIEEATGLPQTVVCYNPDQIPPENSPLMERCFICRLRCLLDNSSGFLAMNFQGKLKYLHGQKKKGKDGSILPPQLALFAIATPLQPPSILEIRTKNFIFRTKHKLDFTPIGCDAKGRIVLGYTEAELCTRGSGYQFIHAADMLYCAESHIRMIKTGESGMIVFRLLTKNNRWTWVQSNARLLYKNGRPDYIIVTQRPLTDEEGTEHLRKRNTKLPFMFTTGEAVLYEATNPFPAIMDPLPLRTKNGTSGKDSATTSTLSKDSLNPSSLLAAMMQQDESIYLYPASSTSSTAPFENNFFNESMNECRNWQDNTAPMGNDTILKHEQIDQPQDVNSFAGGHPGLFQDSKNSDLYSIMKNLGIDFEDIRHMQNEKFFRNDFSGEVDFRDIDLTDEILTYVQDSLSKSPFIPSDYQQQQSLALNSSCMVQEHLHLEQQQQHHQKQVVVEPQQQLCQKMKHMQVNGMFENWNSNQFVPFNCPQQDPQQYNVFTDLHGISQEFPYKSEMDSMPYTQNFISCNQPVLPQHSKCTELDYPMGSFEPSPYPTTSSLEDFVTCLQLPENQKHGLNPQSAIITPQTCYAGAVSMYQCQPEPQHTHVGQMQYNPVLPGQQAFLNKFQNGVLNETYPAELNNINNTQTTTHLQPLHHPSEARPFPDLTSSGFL
Sequence of Vitamin D3 receptor (Homo sapiens) (P11473 whole entry, looked up): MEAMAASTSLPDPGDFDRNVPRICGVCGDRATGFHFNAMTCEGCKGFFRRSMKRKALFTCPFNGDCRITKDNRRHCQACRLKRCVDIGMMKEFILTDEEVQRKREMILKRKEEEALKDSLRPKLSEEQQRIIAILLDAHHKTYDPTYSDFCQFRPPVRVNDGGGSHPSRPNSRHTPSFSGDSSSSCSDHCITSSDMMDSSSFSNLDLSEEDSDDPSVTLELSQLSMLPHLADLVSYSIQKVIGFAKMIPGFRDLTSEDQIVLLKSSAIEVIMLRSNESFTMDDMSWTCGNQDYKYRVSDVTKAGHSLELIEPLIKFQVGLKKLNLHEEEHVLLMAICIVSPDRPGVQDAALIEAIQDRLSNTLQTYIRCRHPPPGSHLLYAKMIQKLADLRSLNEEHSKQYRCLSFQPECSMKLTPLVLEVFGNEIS
Sequence of Peroxisome proliferator-activated receptor delta (Homo sapiens) (Q03181 whole entry, looked up): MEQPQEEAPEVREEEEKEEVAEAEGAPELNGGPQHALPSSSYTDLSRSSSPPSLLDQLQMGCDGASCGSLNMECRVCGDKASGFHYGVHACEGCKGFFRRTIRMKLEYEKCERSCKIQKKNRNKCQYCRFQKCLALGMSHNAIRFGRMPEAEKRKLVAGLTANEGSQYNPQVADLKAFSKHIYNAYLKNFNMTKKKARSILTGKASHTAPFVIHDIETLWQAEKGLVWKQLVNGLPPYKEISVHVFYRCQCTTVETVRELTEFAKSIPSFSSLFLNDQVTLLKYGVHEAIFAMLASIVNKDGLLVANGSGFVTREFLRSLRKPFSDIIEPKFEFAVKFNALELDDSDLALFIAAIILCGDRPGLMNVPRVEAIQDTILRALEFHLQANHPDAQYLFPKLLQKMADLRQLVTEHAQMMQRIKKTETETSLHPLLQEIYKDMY
Sequence of Peroxisome proliferator-activated receptor gamma (Homo sapiens) (P37231 whole entry, looked up): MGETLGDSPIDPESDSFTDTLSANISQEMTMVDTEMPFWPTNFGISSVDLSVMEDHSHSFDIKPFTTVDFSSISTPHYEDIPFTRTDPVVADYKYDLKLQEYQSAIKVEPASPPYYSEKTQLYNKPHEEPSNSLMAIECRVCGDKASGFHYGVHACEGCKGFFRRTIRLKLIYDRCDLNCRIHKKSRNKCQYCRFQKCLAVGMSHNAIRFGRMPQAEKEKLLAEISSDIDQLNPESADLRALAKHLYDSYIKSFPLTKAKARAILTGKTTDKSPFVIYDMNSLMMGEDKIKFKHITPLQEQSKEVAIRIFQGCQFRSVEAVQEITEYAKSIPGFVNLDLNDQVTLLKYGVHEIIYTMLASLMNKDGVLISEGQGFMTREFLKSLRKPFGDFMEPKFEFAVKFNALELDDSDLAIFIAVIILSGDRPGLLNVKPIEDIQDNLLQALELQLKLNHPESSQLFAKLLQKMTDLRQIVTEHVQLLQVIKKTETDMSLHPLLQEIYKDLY

COc1cccc(N(C)C(=S)Oc2ccc3c(c2)CCCC3)n1
inactive: Potency [1] | Potency [2] | Potency [3] | Potency [4] | Potency [5] | Potency [6] | Potency [7] | Potency [8] | Potency [9] | Potency [10] | outcome [11] | Potency [12]

O=C(O)C(S)C(S)C(=O)O (stereo not given)
inactive: Potency [1] | Potency [2] | Potency [3] | Potency [13] | Potency [4] | Potency [5] | Potency [6] | Potency [7] | Potency [14] | Potency [8] | Potency [9] | Potency [10] | outcome [11] | Potency [12]

Nc1c(CC(=O)O)cccc1C(=O)c1ccc(Br)cc1
inactive: Potency [1] | Potency [2] | Potency [3] | Potency [15] | Potency [4] | Potency [16] | Potency [7] | Potency [14] | Potency [8] | Potency [17] | Potency [9] | Potency [12]

CC(=O)[O][Al]
inactive: Potency [1] | Potency [2] | Potency [3] | Potency [15] | Potency [4] | Potency [6] | Potency [8] | Potency [9] | Potency [12]

Cc1oc2c(NC(=O)c3c(Cl)cccc3Cl)cccc2c1C(C)(C)O
active: Potency [1] 8.63 µM | Potency [14] 38.9 µM | Potency [8] 21.9 µM
inactive: Potency [2] | Potency [3] | Potency [18] | Potency [5] | Potency [7] | Potency [9] | outcome [11]

O=C(OCCCCCCOC(=O)c1ccccc1)c1ccccc1
inactive: Potency [1] | Potency [2] | Potency [3] | Potency [13] | Potency [5] | Potency [14] | Potency [8] | Potency [9] | outcome [11]
active: Potency [18] 57.1 µM | Potency [12] 43.6 µM

COc1cc2nc(N(C)CCCNC(=O)C3CCCO3)nc(N)c2cc1OC (stereo not given)
active: Potency [15] 23.7 µM
inactive: Potency [2] | Potency [19] | Potency [20] | Potency [3] | Potency [13] | Potency [4] | Potency [16] | Potency [5] | Potency [6] | Potency [7] | Potency [8] | Potency [9] | Potency [12]

CCCCC/C=C\C/C=C\CCCCCCCC(=O)NC(C)c1ccccc1 (stereo not given)
inactive: Potency [2] | Potency [19] | Potency [3] | Potency [13] | Potency [4] | Potency [7] | Potency [8] | Potency [9] | Potency [12]
active: Potency [15] 29.8 µM

Brc1c2ccccc2c(Br)c2ccccc12
active: Potency [19] 1.98 µM | Potency [5] 1.98 µM
inactive: viability change, negative = cytotoxic [2] -2.96% [at 8.47 µM] | activity change, negative = cytotoxicity [3] 7.41% [at 5.95 µM] | viability change, negative = cytotoxic [13] 3.8% [at 8.36 µM] | activity change, negative = cytotoxicity [4] 2.9% [at 5.95 µM] | activity change, negative = cytotoxicity [16] 11.2% [at 5.95 µM] | viability change, negative = cytotoxic [6] -15% [at 6.26 µM] | ratio activity, negative = inhibition [7] -10.9% [at 6.26 µM] | activity change, negative = inhibition [14] 14.8% [at 5.95 µM] | activity change, negative = cytotoxicity [9] -3.74% [at 5.95 µM] | activity change, negative = cytotoxicity [12] 13.8% [at 5.95 µM]

c1cc(CCCc2ccncc2)ccn1
inactive: Potency [2] | Potency [19] | Potency [3] | Potency [15] | Potency [13] | Potency [4] | Potency [18] | Potency [16] | Potency [5] | Potency [6] | Potency [7] | Potency [8] | Potency [9] | Potency [10] | outcome [11] | Potency [12]
